Experimental data: PubChem BioAssay AID1220 (Sanford-Burnham Center for Chemical Genomics, 2008)
Among all 190,000 compounds or so, about 1,300 (0.68%) were called active. The full list was thinned out, with actives kept by preference. Unmarked numbers belong to inactive results. Rule as the data show it: active = inhibition above about 50%; inactive = the rest.

What follows are compounds tested against Mannose-6-phosphate isomerase (Homo sapiens) (UniProt P34949) (assay: MPI inhibition at elevated mannose 6-phosphate – biochemical, fluorescence intensity, high mannose 6-phosphate, primary screen (AID 1220)). Settings: recombinant PMI enzyme, coupled fluorescence intensity; at 20 µM; active compounds read high.
Chain of Mannose-6-phosphate isomerase (Homo sapiens) (P34949 whole entry, looked up): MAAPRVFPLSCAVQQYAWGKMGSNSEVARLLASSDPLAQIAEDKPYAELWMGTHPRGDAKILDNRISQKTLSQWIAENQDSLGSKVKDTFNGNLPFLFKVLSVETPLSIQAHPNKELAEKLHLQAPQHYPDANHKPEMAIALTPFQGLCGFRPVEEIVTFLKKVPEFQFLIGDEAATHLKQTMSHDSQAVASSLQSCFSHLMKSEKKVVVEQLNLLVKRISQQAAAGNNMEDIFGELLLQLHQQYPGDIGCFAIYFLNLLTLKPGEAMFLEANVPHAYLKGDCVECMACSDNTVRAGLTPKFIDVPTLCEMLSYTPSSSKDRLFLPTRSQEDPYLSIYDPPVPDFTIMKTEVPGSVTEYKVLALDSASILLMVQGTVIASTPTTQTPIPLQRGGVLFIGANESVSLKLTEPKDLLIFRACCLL
In the case of O=C1NC2=C(CCc3ccccc32)C(c2ccccc2)N1 (centres undefined), the inhibition was 2.3%. Work on Cc1cccc(NC(=S)NCCc2ccccc2)n1 yielded an inhibition of 6.5%. COc1ccc(CNC(=O)C(OC(=O)c2nsc(Cl)c2Cl)C(C)C)cc1 (centres undefined) was tested, and the inhibition was 14.4%. O=C1C2C3C=CC(CC3)C2C(=O)N1/N=C/c1c(O)ccc2ccccc12 (centres undefined) was tested, and the inhibition was 70.3% (active). Work on O=C(CCCN1C(=O)/C(=C\c2ccco2)SC1=S)Nc1ccc2ccccc2c1 yielded an inhibition of -8.1%. COc1cc2nc3c4ccccc4n(CC#N)c3nc2cc1OC showed an inhibition of -0.4%. Compound CC(C)(C)NCC(O)COc1ccccc1C(C)(C)C (centres undefined) has an inhibition of 2.5%. Work on O=C(NC1CCCCC1)C(c1cc2c(cc1[N+](=O)[O-])OCO2)N1CCCCC1 (centres undefined) yielded an inhibition of 46.3%. With CCc1ccccc1S(=O)(=O)Cc1ccc(C(=O)NCc2ccc3c(c2)OCO3)o1 the inhibition was -1.6%. CCn1c(SCC(=O)N2CCCCC2C)nc2ccsc2c1=O (centres undefined) was tested, and the inhibition was -3.6%. Cc1ccc(N(C(=O)Cn2nnc(-c3ccccc3)n2)C(C(=O)NC2CCCCC2)c2ccccn2)cc1C (centres undefined) showed an inhibition of 6.5%. Work on O=S(=O)(c1ccc(Br)cc1)N1CCN=C1SCc1cccnc1 yielded an inhibition of 0.3%. Work on O=C(/C=C/c1cccc(OCc2ccccc2)c1)c1cccnc1 yielded an inhibition of -18.2%. With CCCCc1nnc(NC(=O)CSc2nc(N)cc(=O)[nH]2)s1 the inhibition was 51.1% (active). COc1cccc(CN2CCNC(=O)C2CC(=O)NCCn2ccc3ccccc32)c1OC (centres undefined) was tested, and the inhibition was 51.1% (active). COc1ccc(-c2nn3c(-c4ccc(F)cc4)nnc3s2)cc1 was tested, and the inhibition was -6.8%. Cc1oc(/N=C/c2ccc(O)cc2O)c(C#N)c1C showed an inhibition of 8.5%. In the case of O=S(=O)(NCc1ccc(F)cc1)c1cccc(S(=O)(=O)N2CCOCC2)c1, the inhibition was -0.5%. CC1=NOC(=O)/C1=C/c1ccc(-c2ccc(Cl)cc2)o1 showed an inhibition of 13.4%. Work on O=C(Nc1ccc(F)cc1)N1CCOCC1 yielded an inhibition of 1.9%. In the case of Cc1c(Nc2ncnc3nc[nH]c23)c(=O)n(-c2ccccc2)n1C, the inhibition was 1.1%. CCOC(=O)c1c(C)c(C(=O)NCc2cccnc2)c(C)n1CC was tested, and the inhibition was 108% (active). O=Cc1ccc(O)c(O)c1 was tested, and the inhibition was -5%. For Nc1ccc(N2CCCCC2)c2nonc12, the inhibition was 68.3% (active). In the case of Cc1cccc(NCC(=O)N/N=C\c2cccc(Oc3ccccc3)c2)c1, the inhibition was 12.6%. With OC1CCCN(Cc2cn(Cc3ccccc3)nc2-c2cc3ccccc3o2)C1 (centres undefined) the inhibition was 15.3%. CCCCc1ccc(NC(=S)NCCN2CCOCC2)cc1 was tested, and the inhibition was -3.3%. Compound O=c1cnnc(Nc2cccc(F)c2)[nH]1 has an inhibition of -14.5%. For Cc1ccc(Nc2c([N+](=O)[O-])ccc3c2=NC2(CCCCC2)N=3)cc1, the inhibition was 50.8% (active). Compound O=C(NCc1cccnc1)NC1CCCN1S(=O)(=O)c1ccc(Cl)cc1 (centres undefined) has an inhibition of -3.5%. CCC(NC(=O)CCc1ccccc1)c1ccccc1 (centres undefined) gave an inhibition of 0.5%. For COc1cccc(CN2CCN(Cc3[nH]c4ccccc4c3C)CC2CCO)c1 (centres undefined), the inhibition was -0.2%. With CC(/C=N/NC(=O)CSc1nc2ccccc2n1C)=C\c1ccco1 the inhibition was 58.6% (active). Compound Cc1ccc(CNC(=O)CCc2nc3ccccc3c(=O)[nH]2)cc1 has an inhibition of 2.2%. In the case of COc1ccc(O)c(C(c2c(C)[nH][nH]c2=O)c2c(C)[nH][nH]c2=O)c1, the inhibition was 56.6% (active). COc1ccc(C(=O)NCCSc2ccccc2)cc1 was tested, and the inhibition was 7.1%. O=C(O)CCC(=O)Nc1ccc(C(=O)OCC(=O)c2ccc(Cl)cc2Cl)cc1 showed an inhibition of 6.3%. CN1CCN(C(c2cccnc2)c2ccc3cccnc3c2O)CC1 (centres undefined) gave an inhibition of 39.6%. For COc1cccc(CN2CCNC(=O)C2CC(=O)NCCn2cccn2)c1OC (centres undefined), the inhibition was 16.7%. With O=C(CN1N=C(c2ccccc2)CCC1=O)NCc1cccs1 the inhibition was 6.5%. With COC(=O)c1ccc2c(c1)NC(=O)CS2 the inhibition was -9.2%. Work on Nc1nc2c(Cl)ccc(Cl)c2s1 yielded an inhibition of 8%. In the case of Cc1n[nH]c(C)c1Sc1ccccc1N=Cc1cc(Cl)cc([N+](=O)[O-])c1O, the inhibition was 0.8%. Compound COc1ccccc1C(=O)N/N=C/c1cnc2ccccc2n1 has an inhibition of -4.4%. With O=C(c1ccccc1F)N1CCN(c2ccc([N+](=O)[O-])c3cccnc23)CC1 the inhibition was 58.4% (active). Work on CCc1nnc(NC(=O)CSc2nnc3c4ccccc4n(C)c3n2)s1 yielded an inhibition of 2%. For Cc1cc(C)c(C(=O)Nc2ccc(S(=O)(=O)Nc3onc(C)c3C)cc2)c(C)c1, the inhibition was 7.8%. For CCN(CC)c1ccc(C=Nc2ccc(C)cc2)c(O)c1, the inhibition was 57% (active). With Cc1sc2nc(C(C)Nc3ccccc3N3CCOCC3)[nH]c(=O)c2c1C (centres undefined) the inhibition was 26.7%. COc1cc(C2C3=C(Nc4ncnn42)c2ccccc2CC3)cc(OC)c1OC (centres undefined) was tested, and the inhibition was 51.9% (active). With O=C(Nc1cccc2ccccc12)N1CCN(c2ncccn2)CC1 the inhibition was 68.9% (active). Work on Cc1ccc(C(=O)CSc2n[nH]c(C)n2)cc1 yielded an inhibition of -0.9%. COc1ccccc1NC(=S)NNC(=S)Nc1ccc(OC(F)F)cc1 showed an inhibition of 5.4%. Compound CC(C)c1ccc(N2C(=O)CC(Sc3ncn[nH]3)C2=O)cc1 (centres undefined) has an inhibition of 22.4%. In the case of O=C(NC1CCCCC1)N1CCC(c2nc3ccccc3[nH]2)CC1, the inhibition was 1.1%. Compound Cc1ccc(NCCC(=O)c2cccc([N+](=O)[O-])c2)cc1 has an inhibition of 39.2%. Work on COc1cc(CC(C#N)(CO)c2nc3ccccc3[nH]2)ccc1OC(F)F (centres undefined) yielded an inhibition of 16.3%. CN1CCN(c2ccc(NC(=O)c3sc4ccccc4c3Cl)cc2)CC1 gave an inhibition of 10.7%. In the case of CC1CCC(C(C)C)C(OC(=O)COC(=O)c2cc(O)ccc2N)C1 (centres undefined), the inhibition was 59.5% (active). With O=C(O)c1ccc(COc2ccc3ccccc3c2/C=C2/NC(=O)N(Cc3ccc(F)cc3)C2=O)cc1 the inhibition was 52.7% (active). For CCOC(=O)N/N=C1\CC(C)CC(C)(C)C1 (centres undefined), the inhibition was 4.2%. COc1ccc(OC)c2sc(NC(=O)CCSc3ccccc3)nc12 was tested, and the inhibition was 2.1%. Work on O=C(NCc1ccccn1)c1cccs1 yielded an inhibition of 4.7%. Compound O=C(O)Cc1c(O)ccc2ccccc12 has an inhibition of 9.9%.
